# Test results from the supplement of paper PMC6897291.
# Experiments:
# [1] = tested on: U-2932; experiment: growth inhibition by drug alone (1 - RLU/untreated control) (fraction); higher = stronger inhibition; conditions: 177Lu-lilotomab satetraxetan 0 ug/ml
# Method in brief: (§1)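 RIVA or U-2932 cells were left untreated or pretreated for 18 h with a radiolabelled anti-CD37 antibody conjugate (~600 MBq/mg) at 0.5 µg/ml for RIVA or 1 µg/ml for U-2932. The cells were then washed and seeded at 3,000 cells/well on plates pre-printed with the Selleck Cambridge Cancer Compound library, dosed at 10/100 nM for RIVA and 10/1,000 nM for U-2932. From day 3, RealTime-Glo luminescence was read daily after 1 h at 37°C. Growth inhibition was taken as one minus RLU over the mean of the untreated no-drug wells, of which there were 48 per plate.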
# [2] = tested on: RIVA; experiment: as above; conditions: 177Lu-lilotomab satetraxetan 0 ug/ml
# Method in brief: as §1
# [3] = tested on: U-2932; experiment: growth inhibition by drug plus 177Lu-lilotomab satetraxetan (1 - RLU/untreated control) (fraction); higher = stronger inhibition; conditions: 177Lu-lilotomab satetraxetan 1 ug/ml
# Method in brief: as §1
# [4] = tested on: RIVA; experiment: as above; conditions: 177Lu-lilotomab satetraxetan 0.5 ug/ml
# Method in brief: as §1
SMILES,"growth inhibition by drug alone ([1]; 10 nM, time (day): 3)","growth inhibition by drug alone ([1]; 10 nM, time (day): 4)","growth inhibition by drug alone ([1]; 10 nM, time (day): 5)","growth inhibition by drug alone ([1]; 10 nM, time (day): 6)","growth inhibition by drug alone ([1]; 1000 nM, time (day): 3)","growth inhibition by drug alone ([1]; 1000 nM, time (day): 4)","growth inhibition by drug alone ([1]; 1000 nM, time (day): 5)","growth inhibition by drug alone ([1]; 1000 nM, time (day): 6)","growth inhibition by drug alone ([2]; 10 nM, time (day): 3)","growth inhibition by drug alone ([2]; 10 nM, time (day): 4)","growth inhibition by drug alone ([2]; 10 nM, time (day): 5)","growth inhibition by drug alone ([2]; 10 nM, time (day): 6)","growth inhibition by drug alone ([2]; 100 nM, time (day): 3)","growth inhibition by drug alone ([2]; 100 nM, time (day): 4)","growth inhibition by drug alone ([2]; 100 nM, time (day): 5)","growth inhibition by drug alone ([2]; 100 nM, time (day): 6)","growth inhibition by drug plus 177Lu-lilotomab satetraxetan ([3]; 10 nM, time (day): 3)","growth inhibition by drug plus 177Lu-lilotomab satetraxetan ([3]; 10 nM, time (day): 4)","growth inhibition by drug plus 177Lu-lilotomab satetraxetan ([3]; 10 nM, time (day): 5)","growth inhibition by drug plus 177Lu-lilotomab satetraxetan ([3]; 10 nM, time (day): 6)","growth inhibition by drug plus 177Lu-lilotomab satetraxetan ([3]; 1000 nM, time (day): 3)","growth inhibition by drug plus 177Lu-lilotomab satetraxetan ([3]; 1000 nM, time (day): 4)","growth inhibition by drug plus 177Lu-lilotomab satetraxetan ([3]; 1000 nM, time (day): 5)","growth inhibition by drug plus 177Lu-lilotomab satetraxetan ([3]; 1000 nM, time (day): 6)","growth inhibition by drug plus 177Lu-lilotomab satetraxetan ([4]; 10 nM, time (day): 3)","growth inhibition by drug plus 177Lu-lilotomab satetraxetan ([4]; 10 nM, time (day): 4)","growth inhibition by drug plus 177Lu-lilotomab satetraxetan ([4]; 10 nM, time (day): 5)","growth inhibition by drug plus 177Lu-lilotomab satetraxetan ([4]; 10 nM, time (day): 6)","growth inhibition by drug plus 177Lu-lilotomab satetraxetan ([4]; 100 nM, time (day): 3)","growth inhibition by drug plus 177Lu-lilotomab satetraxetan ([4]; 100 nM, time (day): 4)","growth inhibition by drug plus 177Lu-lilotomab satetraxetan ([4]; 100 nM, time (day): 5)","growth inhibition by drug plus 177Lu-lilotomab satetraxetan ([4]; 100 nM, time (day): 6)"
CNC(=O)c1ccc(C)c(-n2c(C)cc(OCc3ccc(F)cc3F)c(Br)c2=O)c1,-0.0234,-0.0123,-0.0323,0.108,0.24,0.241,0.147,0.195,-0.177,-0.212,-0.219,-0.282,-0.0302,-0.0737,-0.127,-0.224,-0.0515,-0.0206,-0.0169,0.111,0.253,0.259,0.213,0.294,–,–,–,–,–,–,–,–
C[C@@H]1CN(CC(=O)Nc2ccc3c(c2)Cc2cccc(-c4cc(=O)cc(N5CCOCC5)o4)c2S3)C[C@H](C)O1,0.00343,-0.0228,-0.128,-0.257,-0.073,-0.0366,-0.0776,-0.17,-0.0136,-0.0829,-0.153,-0.417,-0.282,-0.285,-0.284,-0.465,-0.0592,-0.0257,-0.0361,-0.0183,-0.0688,0.0229,0.0334,0.0421,–,–,–,–,–,–,–,–
C#Cc1cccc(Nc2ncnc3cc(OC)c(OCCCCCCC(=O)NO)cc23)c1,-0.0221,-0.0137,-0.0216,0.0129,0.966,0.973,0.975,0.978,-0.19,-0.225,-0.209,-0.242,0.881,0.779,0.749,0.672,-0.132,-0.086,-0.0994,-0.0508,0.971,0.977,0.981,0.984,0.365,0.467,0.495,0.496,0.935,0.924,0.926,0.923
